About 83,000 compounds went through this panel and 20% of them were active in at least one assay; those are over-represented in the sample as a whole.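 Cells were grown in 96-well plates and exposed to the test compound at a single concentration for 48 hours; results are reported as percent growth, with values below 10 considered active.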 Values without a mark were called inactive. Active and inactive are the calls of the source.

This assay has as its system HCC-2998 colon. The experiment in a line: NCI-60 one-dose screen, 48 h (100 = growth as untreated, 0 = no growth, -100 = all killed). The conditions noted are these: 10 µM unless noted. How it is done: Growth inhibition of the HCC-2998 human tumor cell line is measured as a screen for anti-cancer activity. Cells are grown in 96 well plates and exposed to the test compound for 48 hours. Compounds are tested at a single concentration, which is 10^-5 M for most compounds. The reported endpoint is percent growth (GI% or GIPRCNT), where numbers from 0 - 100% represent growth inhibition, and numbers from -100% - 0 represent cell death. For example, a value of 40 represents 60% growth inhibition. A value of 0 means no net growth occurred over the course of the experiment. A value of -40 indicates 40% of cells at the beginning of the experiment died by the end of the experiment. A value of -100 means all cells are dead at the end of the experiment.
NCI-60 Human Tumor Cell Lines Screen was performed using the standard one-dose NCI protocol, which is described in more detail at https://dtp.cancer.gov/discovery_development/nci-60/default.htm.
Compounds with GIPRCNT values below 10 were considered active. Activity score was based on GIPRCNT using the following formula: […]
Score is 0 for GIPRCNT values of 100 or above, 50 for GIPRCNT values of 0, and 100 for GIPRCNT values of -100.
`C#CCOc1cccc(Nc2ncnc3c2ncn3C2CCN(C(=O)CCl)C2)c1` (stereo not given): the growth is -22.8% (active). For `CCN(CC)CCN1C(=O)c2c(c3c4ccccc4[nH]c3c3ccc4ccccc4c23)C1=O`, the growth is 85.5%. In the case of `COc1cccc(CNc2c3ccccc3nc3ccccc23)c1OC` it was 38.3%. As for `CCOC(=O)CNC1=C(Cl)C(=O)N(Cc2ccc(Cl)cc2)C1=O`, the growth was 103%.

Take `O=c1cc(C(F)(F)F)c2cc(-c3cc4ccccc4c(=O)o3)c(O)cc2o1`: the growth is 92.8%. For `Cc1cn(C)cn1` the value was 108%; for `CCN(CC)CCOc1ccc(C(=O)/C=C\c2ccc(Cl)cc2Cl)cc1`, 24.2%. For `COC1/C=C/OC2(C)Oc3c(C)c(O)c4c(O)c(c(/C=N/N(c5ccccc5)c5ccccc5)c(O)c4c3C2=O)NC(=O)C(C)=C/C=C/C(C)C(O)C(C)C(O)C(C)C(OC(C)=O)C1C` (stereo not given) the value was 71.1%; for `CCN(CC)CCn1c2ccc(OC)cc2c2sc3cc(O)ccc3c(=O)c21`, 28.2%; for `COC(=O)/C=C1/SC(=Nc2ccc(F)cc2)N(CCc2c[nH]c3ccc(O)cc23)C1=O`, 45.9%. For `Cc1ccc(S(=O)(=O)N2CCCN(c3nc(-c4ccccc4)nc4nc(-c5ccccc5)oc34)CC2)cc1` the value was 107%; for `C[C@@H]1NC(=O)[C@H](Cc2ccccc2)N(Cc2cccnc2)C1=O`, 106%; for `C#Cc1cccc(NC(=O)C2CCCCN2C(=O)CCl)c1` (stereo not given), -18.7% [8.25 µM] (active). `CCOC(=O)NC(=S)n1oc(=O)c2ccccc21`: the growth is 101%. In the case of `CCOC(=O)c1nnn(Cc2cc(=O)oc3ccc(O)cc23)c1C` it was 97.3%; in that of `OC1(c2ccccc2)c2ccccc2N(c2ccccc2)c2ccc(Cl)cc21` (stereo not given), -90.1% (active). In the case of `CCOC(=O)C(CCN(C)C)c1ccccc1` (stereo not given) it was 96.3%; in that of `CCOc1ccc(/C=C/C(=O)c2cccc(OCCCOc3cccc(C(=O)/C=C/c4ccc(OCC)cc4)c3)c2)cc1`, 94.9%. On to `O=C1c2cccnc2C(=O)c2c1c(C(=O)OCCc1ccccn1)c1ccccn21`, for which the growth was -70.3% (active). In the case of `O=C(CN1C(=O)S/C(=C\C(Cl)=C\c2ccccc2)C1=O)NC1CCS(=O)(=O)C1` (stereo not given) it was 103%; in that of `C(=C(\C1=NCCN1)n1ccc2ccccc21)/c1ccccc1`, 103%. For `O=C1C=CC2(O)OC/C(=C\c3ccccc3)C(O)=C2C1=O` (stereo not given) the value was 80.6%. For `COc1ccc2cc(C(=O)N3CCC([C@@H](C)C(=O)NCc4ccc5c(c4)OCO5)CC3)[nH]c2c1` the value was 83% [50 µM]; for `CN(C)Cc1cc(C(C)(C)C)cc(Br)c1O`, 109%; for `COc1cc(O)c2c(=O)c3c(CC=C(C)C)cc(OC)c(O)c3oc2c1`, 53.4%. On to `Cc1c2ncccc2nc2[nH]c3ccc(OCCN(C)C)cc3c12`, for which the growth is 53.3%. For `CCCOC(=O)Nc1nc2ccc(SCC)cc2s1` the value was 79.7%; for `COc1ccc(-c2cc(C(=O)N3N=C(c4ccc(N)cc4)CC3c3ccc(Cl)cc3)c3cc(OC)ccc3n2)cc1` (stereo not given), 83.3%; for `c1ccc(-c2c(-c3ccccc3)[n+](Cc3ccc4ccccc4c3)cn2Cc2ccc3ccccc3c2)cc1`, -93.3% (active). In the case of `CN(C)CCCn1c2c(c3ccncc3c1=O)C(=O)c1ccccc1-2` it was 25.6%; in that of `O=C(O)c1cn(C2CC2)c2cc(N3CCN(C(=O)N4CCOCC4)CC3)c(F)cc2c1=O`, 107%.

Turning to `COc1ccc2cc(-c3nc4ccc(C)cn4c3NCc3ccco3)c(=O)[nH]c2c1`, the growth is 95.6%.

For `CCCCO[C@@H]1C=C2[C@H]3CC(C)(C)C(=O)C[C@]3(C(=O)O[C@@H]3O[C@H](CO[C@@H]4O[C@H](CO)[C@@H](OC5OC(C)C(O)C(O)C5O)[C@H](O)[C@H]4O)[C@@H](O)[C@H](O)[C@H]3O)CC[C@@]2(C)[C@]2(C)CC[C@H]3C(C)(C)C(=O)CC[C@]3(C)[C@@H]12` (stereo not given in full), the growth was 82.7%. In the case of `CC1=C2[C@@H](CC1)[C@]1(C)O[C@@](C3CCNCC3)(C[C@H]1OC(=O)CO)[C@H]2OC(=O)/C=C/c1ccccc1` it was 99%; in that of `Cc1cc(O)cc(-c2nn(C)cc2-c2cc(N3CCOCC3)nc(-c3cccnc3)n2)c1`, 63%. For `C=C1C(=O)O[C@H]2[C@H]1CC/C(COC(=O)/C=C\C(=O)NCc1ccc(Cn3c(=O)sn(CCCCl)c3=O)cc1)=C\CC[C@@]1(C)O[C@@H]21` the value was 100%; for `C=C(C)[C@@H]1CC[C@]2(C(=O)Nc3ccccn3)CC[C@]3(C)[C@H](CC[C@@H]4[C@@]5(C)CCCNC(C)(C)[C@@H]5CC[C@]43C)[C@@H]12`, 5.09% (active). In the case of `CC(=O)N1N=C(c2ccc(Nc3nc(Nc4ccc(F)cc4)nc(Nc4ccc(F)cc4)n3)cc2)CC1c1ccc(N(C)C)cc1` (stereo not given) it was 67.5%; in that of `CCOC(=O)c1cn2ncnc(Oc3ccc(NC(=O)NC4CC4)c(Cl)c3)c2c1C`, 101%; in that of `O=C(O)CC(C(=O)O)/C(=C\c1ccccc1)c1ccccc1` (stereo not given), 108%.

(Values after PubChem BioAssay (NCI).)
